Each molecule was assayed on CLK4.
COc1ccc(CSc2nnc(-c3ccc4c(c3)CCO4)o2)cc1 was tested, and the Kd was 1300 nM. COc1ccc(CSc2nnc(-c3ccc4ncsc4c3)o2)cc1C(F)(F)F showed a Kd of 1100 nM. CNc1cc(-c2ccc3c(N)n[nH]c3c2)nc(N)n1 [GSK2224810] showed a Kd of 140 nM. Work on COc1ccc(CSc2nnc(-c3ccc4nccn4c3)o2)cc1C(F)(F)F yielded a Kd of 130 nM.

These molecules were tested on CSF1R.
Work on Cc1ccc(NC(=O)Nc2ccccc2)cc1-c1ccc(C(=O)Nc2ccncc2)cc1 [GSK1398471] yielded a Kd of 3300 nM. With COc1cccc(NC(=O)Nc2ccc(C)c(-c3ccc(C(=O)Nc4ccncc4)cc3)c2)c1 [GSK1398474] the Kd was 3300 nM. With Cc1ccc(NC(=O)Nc2ccccc2F)cc1-c1ccc(C(=O)Nc2ccncc2)cc1 [GSK1398477] the Kd was 2600 nM. Molecule Cc1ccc(NC(=O)c2ccc(Cl)cc2)cc1-c1ccc(C(=O)Nc2ccncc2)cc1 [GSK1398467] has a Kd of 880 nM. Cc1ccc(NC(=O)Nc2ccc(Cl)cc2)cc1-c1ccc(C(=O)Nc2ccncc2)cc1 [GSK1398472] was tested, and the Kd was 6700 nM.

Source: PMC5540273 (PLoS ONE, 2017)
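Note: kd values determined as follow-up on hits from a single-replicate KINOMEscan panel screen.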
